From PubChem
rRNA inh HTS = selective bacterial rRNA inhibition in E. coli; 350,000 tested, 1.6% active; E. coli WT GFP vs humanized-ribosome RFP mutants, fluorescence, 24 h; stronger effect = lower value; DMSO median 0, no signal -100; GFP signal change (wild-type ribosome), % (no concentration beside the values);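 active = significant combined selectivity score with lowered wild-type GFP, culture density cut under 30%, mutant RFP and density less affected; inactive = any of these conditions unmet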
PGC1a acetyl inh = lowers PGC1a acetylation signal in U2OS cells; AlphaScreen anti-acetyl-lysine; with virally co-expressed GCN5 acetyltransferase; inhibition, % at 15.6 µM; 350,000 tested, 0.17% active;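 active = every replicate shows inhibition of at least 40%; inconclusive = mean inhibition at least 40% but some replicate below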
PAX8 reporter = lowers PAX8-driven luciferase in RMG-I cells; RMG-I TPO-luciferase reporter, SteadyGlo, 24 h; AID 652154; 360,000 tested, 1.2% active; inhibition, % at 12.6 µM;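 active = mean replicate inhibition at least 60% with every replicate also reaching 60%; inconclusive = only one of the two criteria is met; inactive = mean below 60% and not all replicates reaching 60%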;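 note: luciferase light reporting Pax8 driven TPO promoter activity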
SIRT5 inh = blocks human SIRT5 desuccinylation of peptide | Q9NXA8 | Purified SirT5, succinyl-peptide AMC, trypsin-coupled fluorescence | inhibition, % at 15 µM | 330,000 tested, 1.1% active; in the data active = inhibition above about 15%; inconclusive = no clear call, values can overlap the other calls
Target sequence (Q9NXA8 whole entry, looked up): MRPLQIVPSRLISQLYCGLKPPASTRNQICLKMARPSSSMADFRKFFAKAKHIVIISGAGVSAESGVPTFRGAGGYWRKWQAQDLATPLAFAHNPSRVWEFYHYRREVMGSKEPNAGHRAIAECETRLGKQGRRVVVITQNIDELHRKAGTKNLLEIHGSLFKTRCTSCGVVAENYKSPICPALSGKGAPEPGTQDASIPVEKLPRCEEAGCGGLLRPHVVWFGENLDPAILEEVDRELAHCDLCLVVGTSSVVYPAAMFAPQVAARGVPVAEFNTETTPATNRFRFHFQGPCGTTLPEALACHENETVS
LGR2 inh = inhibitors of bursicon-induced Drosophila LGR2 receptor cAMP signaling; 380,000 tested, 0.35% active; AID 720647; HEK293 LGR2, CRE-luciferase, bursicon-stimulated, 4 h; inhibition, % at 9.99 µM;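 active = drop in luminescence signal, shown as inhibition above about 50% in the replicate tests, limit read from the data, passing the limit was not always enough; inconclusive = probably only some replicates passing the limit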;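 note: agonist challenge used bursicon conditioned medium at about half maximal strength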
EWS-Fli block = inhibitors of EWS/Fli oncoprotein transcriptional activity; A673 NR0B1-luciferase reporter, viability-normalised; 350,000 tested, 0.67% active; inhibition, % at 12.6 µM; AID 651661;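 active = mean inhibition of at least 50% after viability correction, with every replicate also passing that limit; inconclusive = mean reaches 50% but only one of two replicates passes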;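 note: firefly luciferase signal divided by Alamar Blue viability fluorescence both relative to DMSO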
AID977621 = growth inhibition of wild-type GFP E. coli, dose response, H69 mutant RFP, cherry-pick; shares compounds with rRNA inh HTS; E. coli wild-type GFP strain growth, fluorescence, 24 h; activity change, negative = inhibition at 50 µM; 1,900 tested, under 10 active;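 active = Wild-type ribosome reporter drop at least double the humanized mutant ribosome reporter drop, growth loss under a set limit; inconclusive = no clear call, values can overlap the other calls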;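 note: wild-type GFP and H69 mutant RFP strains grown together 50/50 in each well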
AID977628 = E. coli growth inhibition, wild-type GFP versus h24 humanized RFP strain, dose response, h24 mutant RFP vs wild-type GFP, cherry-pick; shares compounds with rRNA inh HTS; 1,900 tested, under 10 active; E. coli WT GFP strain growth, fluorescence, 24 h; AID 977628; activity change, negative = inhibition at 50 µM;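 active = compound lowering the normal-ribosome reporter at least twice as much as the humanized-ribosome reporter, growth loss under a set limit; inconclusive = no clear call, values can overlap the other calls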;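 note: wild-type GFP and h24 humanized RFP strains co-cultured 1 to 1 per well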
Large screens that a line does not name were inactive (follow-up assays come after a bar, where shown); ! = a repeat was not active. The list is not random: actives were taken first. Their share in the collection is about 3.4%.

CC(C)[C@@H]1COCn2nncc2CC[C@H](Cc2ccc(-c3ccccc3)cc2)C(=O)N1	none (no result: PGC1a acetyl inh, PAX8 reporter, SIRT5 inh, LGR2 inh, EWS-Fli block)
O=C(Cc1cccc(NC(=O)C2CCN(C(=O)C3CCCCC3)CC2)c1)Nc1cccc(C(=O)N2CCCC2)c1	rRNA inh HTS -22 (no result: PGC1a acetyl inh, SIRT5 inh) | AID977621 inactive
Clc1ccc(-c2[nH]ncc2N=Nc2ccccc2)cc1	none
O=C(Cn1c(CO)nc2ccccc21)NCCc1ccc(F)cc1	rRNA inh HTS -18.5 | AID977621 inconclusive
CN1CCN(C(=O)C[C@H]2CC[C@H]3[C@@H](COC[C@@H](O)CN3C(=O)Nc3ccc(Cl)cc3)O2)CC1	rRNA inh HTS -19 | AID977628 inconclusive
COc1ccc(CNC(=O)c2sc3nc4c(c(C(F)(F)F)c3c2N)CCC4)cc1OC	rRNA inh HTS -19 | AID977621 inactive | AID977628 inactive
COCC(=O)N(C)C[C@@H]1Oc2cc(C#CC3CCCC3)ccc2S(=O)(=O)N([C@@H](C)CO)C[C@H]1C	none (no result: PAX8 reporter, SIRT5 inh)
Cc1ccc(-n2cccc2/C=C2/C(=N)N3C(=NC2=O)SN=C3S(C)(=O)=O)cc1	none (no result: rRNA inh HTS, SIRT5 inh, EWS-Fli block)
CC(C)OC(=O)c1sc2nc(-c3ccccc3)ccc2c1N	rRNA inh HTS -26.4 (no result: PAX8 reporter) | AID977621 inactive | AID977628 inconclusive
CCOc1ccc(C(=O)NC2CCCCCCC2)cc1	none (no result: PGC1a acetyl inh)
COc1cccc(C(=O)N2C[C@@H]3[C@H](c4ccccc42)[C@H](CO)N3Cc2ccccc2Cl)c1	rRNA inh HTS -33 | AID977628 inconclusive
O=C(Cc1ccncc1)Nc1ccc2c(c1)[C@@H]1C[C@H](CC(=O)N3CCCCC3)O[C@@H](CO)[C@@H]1O2	none
COc1cccc(NC(=O)COC(=O)Cc2ccc(Br)cc2)c1	rRNA inh HTS -15 (no result: PGC1a acetyl inh) | AID977621 inconclusive | AID977628 inactive
COc1ccc(-c2cc(C(=O)N3CCc4ccccc4C3)no2)cc1	rRNA inh HTS -26.2 (no result: SIRT5 inh) | AID977621 inactive
O=C(OCC(=O)N1CCOCC1)c1cccc(S(=O)(=O)N2CCCc3ccccc32)c1	rRNA inh HTS -17.8 (no result: PGC1a acetyl inh) | AID977621 inactive | AID977628 inconclusive
COc1cccc(NC(=O)COC(=O)Cc2ccc(Cl)cc2)c1	rRNA inh HTS -36 | AID977621 inactive
CCOc1ccccc1N1CCN(Cc2cn[nH]c2-c2ccc(F)cc2)CC1	rRNA inh HTS -19 | AID977621 inactive
O=C1c2ccccc2C(=O)N1CC(O)COCc1ccccc1 (centres undefined)	none (no result: rRNA inh HTS, PAX8 reporter, SIRT5 inh, EWS-Fli block)
COc1cccc(NC2=Nc3cccc4cccc2c34)c1	rRNA inh HTS -34 (no result: PGC1a acetyl inh) | AID977621 inactive
CN(C)CC#Cc1cccc(-c2nc(C(=O)N[C@@H]3CCN(Cc4ccccc4)C3)cc3c2[C@H](CCO)N(S(=O)C(C)(C)C)C3)c1 (some centres undefined)	none (no result: rRNA inh HTS, LGR2 inh)
CCS(=O)(=O)N1CCN(c2ccc([N+](=O)[O-])c(NCC3CCCO3)c2)CC1 (centres undefined)	rRNA inh HTS -21 | AID977621 inactive | AID977628 inactive
O=[N+]([O-])c1ccc(/C=C/c2ccc3cccc([N+](=O)[O-])c3n2)cc1	rRNA inh HTS -18 (no result: PGC1a acetyl inh) | AID977621 inactive | AID977628 inactive
C(=C\c1ccc(C2[C@H]3CNC[C@@H]2N3Cc2nccs2)cc1)/c1ccccc1 (some centres undefined)	rRNA inh HTS -21.1! (no result: PGC1a acetyl inh, PAX8 reporter) | AID977628 inconclusive
CCC(C)(C)n1nnnc1C(c1ccncc1)N1CCC(Cc2ccccc2)CC1 (centres undefined)	none (no result: rRNA inh HTS, SIRT5 inh, LGR2 inh, EWS-Fli block)
O=C(Nc1cccc(F)c1)N[C@@H]1CC[C@H](CCNS(=O)(=O)c2cccc(Cl)c2)O[C@H]1CO	none
Nn1cnc2c(c1=O)C1(CCCCC1)Cc1ccccc1-2	none (no result: rRNA inh HTS, PGC1a acetyl inh, SIRT5 inh, EWS-Fli block)
C[C@@H]1CCCCO[C@H](CN(C)S(=O)(=O)c2ccc(Cl)cc2)[C@@H](C)CN([C@H](C)CO)C(=O)c2cc(NS(=O)(=O)c3cccs3)ccc2O1	none
O=C(CN1CCN(S(=O)(=O)c2ccc(Cl)cc2)CC1)Nc1ccc2c(c1)CCC2	rRNA inh HTS -21.1 (no result: PGC1a acetyl inh) | AID977621 inactive | AID977628 inconclusive
O=[N+]([O-])c1ccc2nc(-c3ccccc3[N+](=O)[O-])[nH]c2c1	rRNA inh HTS -27.6 (no result: PGC1a acetyl inh) | AID977628 inactive
Cc1cc(NC(=O)CCCn2cc([N+](=O)[O-])cn2)n(Cc2ccc(F)cc2)n1	rRNA inh HTS -23 | AID977621 inactive | AID977628 inconclusive
COc1ccc2c3c([nH]c2c1)[C@@H](CO)N(C(=O)CN(C)C)CC31CN(C(=O)c2ccncc2)C1	none (no result: PGC1a acetyl inh, PAX8 reporter, SIRT5 inh)
COc1ccc(CN2CC3(C2)CN(C(=O)CN(C)C)[C@H](CO)c2[nH]c4cc(OC)ccc4c23)cc1	none (no result: PGC1a acetyl inh, PAX8 reporter)
Cc1nn(-c2ccccc2)c(N)c1C1(O)C(=O)N(C)c2ccccc21 (centres undefined)	none (no result: rRNA inh HTS, PGC1a acetyl inh, SIRT5 inh, EWS-Fli block)
O=C(Nc1ccc(Cl)cn1)c1cc2c(s1)-c1ccccc1OC2	rRNA inh HTS -22.4 | AID977621 inactive | AID977628 inconclusive
Nc1c(C(=O)N2CCOCC2)sc2nc3c(cc12)CCC3	none
CC(C)CNC(=S)NNC(=O)c1csc2c1CCC(C)C2 (centres undefined)	none (no result: rRNA inh HTS, PAX8 reporter, SIRT5 inh, LGR2 inh, EWS-Fli block)
C[C@@H]1CN([C@@H](C)CO)C(=O)c2cc(N(C)C)ccc2O[C@@H](C)CCCCO[C@@H]1CN(C)S(=O)(=O)c1cn(C)cn1	none
CCC(=O)N[C@@H]1CC[C@H](CC(=O)NCC2CC2)O[C@@H]1CO	none (no result: PGC1a acetyl inh, PAX8 reporter, SIRT5 inh, LGR2 inh, EWS-Fli block)
C/C(=N/NC(=O)c1cc(C(C)C)[nH]n1)c1cccs1	none (no result: rRNA inh HTS, PAX8 reporter, SIRT5 inh, LGR2 inh, EWS-Fli block)
Cc1ccc(NC(=O)c2ccccc2)s1	none (no result: rRNA inh HTS, PGC1a acetyl inh, SIRT5 inh, LGR2 inh, EWS-Fli block)
Cc1nc(N2CCC(C)CC2)c(C#N)c(C)c1[N+](=O)[O-]	rRNA inh HTS -24.6 | AID977621 inactive | AID977628 inactive
CCCCCc1nnc(NC(=O)C2COc3ccccc3O2)s1 (centres undefined)	rRNA inh HTS -20 | AID977621 inactive | AID977628 inactive
COc1cccc(NC(=O)C(c2ccccc2)N2CCN(c3ccccn3)CC2)c1 (centres undefined)	rRNA inh HTS -19.1 (no result: PGC1a acetyl inh) | AID977621 inactive | AID977628 inactive
COc1cc(OC)cc(-c2cc3nc(C)c(CCC(=O)NC(C)CCc4ccco4)c(C)n3n2)c1 (centres undefined)	none (no result: rRNA inh HTS, SIRT5 inh, LGR2 inh, EWS-Fli block)
COc1ccc(-c2cc(C(=O)N3CCCCC3)no2)cc1OC	rRNA inh HTS -22.6 (no result: PAX8 reporter) | AID977621 inactive | AID977628 inconclusive
